Our source for the binding signal values is patent US20040191812, “Target-dependent transcription using deletion mutants of N4 RNA polymerase” (published 2004).

Assay [1] has as its target T1, N4 mini-vRNAP (His-tagged) (Bacteriophage N4, UniProt Q859P9 SEQ:34-1143).
T1 chain: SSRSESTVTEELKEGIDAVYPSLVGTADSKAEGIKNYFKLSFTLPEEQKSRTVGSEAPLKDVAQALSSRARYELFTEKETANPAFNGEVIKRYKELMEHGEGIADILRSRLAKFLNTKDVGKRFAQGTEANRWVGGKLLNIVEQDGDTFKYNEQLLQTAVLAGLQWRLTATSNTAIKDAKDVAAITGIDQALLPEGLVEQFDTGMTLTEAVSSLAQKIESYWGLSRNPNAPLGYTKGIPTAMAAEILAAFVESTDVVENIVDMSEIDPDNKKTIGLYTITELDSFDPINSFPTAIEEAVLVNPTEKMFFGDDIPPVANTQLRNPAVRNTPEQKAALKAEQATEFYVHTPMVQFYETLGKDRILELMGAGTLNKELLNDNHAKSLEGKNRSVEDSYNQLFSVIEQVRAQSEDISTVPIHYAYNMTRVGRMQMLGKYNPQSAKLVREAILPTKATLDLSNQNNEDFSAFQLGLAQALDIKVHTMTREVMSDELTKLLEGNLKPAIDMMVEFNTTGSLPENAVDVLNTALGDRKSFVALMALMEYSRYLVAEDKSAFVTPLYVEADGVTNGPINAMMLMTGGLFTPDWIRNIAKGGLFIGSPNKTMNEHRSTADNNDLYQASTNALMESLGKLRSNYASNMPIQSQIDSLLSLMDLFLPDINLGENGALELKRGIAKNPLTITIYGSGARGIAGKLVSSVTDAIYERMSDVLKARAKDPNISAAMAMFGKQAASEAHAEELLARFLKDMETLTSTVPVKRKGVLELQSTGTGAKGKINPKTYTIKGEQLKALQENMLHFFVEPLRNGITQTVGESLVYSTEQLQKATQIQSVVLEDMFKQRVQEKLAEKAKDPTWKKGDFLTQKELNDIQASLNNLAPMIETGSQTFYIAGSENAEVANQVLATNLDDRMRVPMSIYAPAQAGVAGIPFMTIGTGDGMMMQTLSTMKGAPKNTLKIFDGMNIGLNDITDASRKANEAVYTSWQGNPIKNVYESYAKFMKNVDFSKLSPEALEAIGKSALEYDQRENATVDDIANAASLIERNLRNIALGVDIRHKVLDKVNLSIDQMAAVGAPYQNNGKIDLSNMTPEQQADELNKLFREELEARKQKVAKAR
Kind of assay: filter; two orders of magnitude reduction. As to conditions: tags: N-terminal hexahistidine (pBAD); label: 32P end-label; hairpin, 8 bp stem; ssDNA; [none].

Assay [2] deals with T1, N4 mini-vRNAP (His-tagged). As to the kind of experiment: filter; further one order of magnitude reduction. As to conditions: tags: N-terminal hexahistidine (pBAD); label: 32P end-label; hairpin; ssDNA; [none].

On to TCCAAAAGAAGCGGAGCTTCTTT, for which the binding signal in assay [1] is ~100 fold lower affinity than wild type.

For the sequence TCCAAAAGAAGCGGAGCTTCTTTTG, in assay [2], the binding signal is ~1000 fold lower affinity than wild type.
